Measured values published in PMC11006913.
Where a chain is given by its changes, count along the chain named.

Key:
Experiment in all cases: PBM; 200 nM protein, PBS
Conditions in all cases: dsDNA, one strand shown
ALX3 [1] = target: ALX3 (Homo sapiens, UniProt O95076 139-225, N203Q)
ALX3 [2] = target: ALX3 (Homo sapiens, UniProt O95076 139-225)
VAX1 [3] = target: VAX1 (Homo sapiens, UniProt Q5SQQ9 86-172)
VAX1 [4] = target: VAX1 (Homo sapiens, UniProt Q5SQQ9 86-172, T142I)
VAX1 [5] = target: VAX1 (Homo sapiens, UniProt Q5SQQ9 86-172, K157R)
Chain of VAX1 (Homo sapiens, UniProt Q5SQQ9 86-172, K157R) (Q5SQQ9 86-172 K157R): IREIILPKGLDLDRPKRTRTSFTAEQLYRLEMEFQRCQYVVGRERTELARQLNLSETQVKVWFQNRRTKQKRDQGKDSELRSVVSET

ALX3 [6] = target: ALX3 (Homo sapiens, UniProt O95076 139-225, L168Q)
Chain of ALX3 (Homo sapiens, UniProt O95076 139-225, L168Q) (O95076 139-225 L168Q): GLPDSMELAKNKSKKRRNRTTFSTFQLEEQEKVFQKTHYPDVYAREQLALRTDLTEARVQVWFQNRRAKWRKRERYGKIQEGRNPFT

ALX3 [7] = target: ALX3 (Homo sapiens, UniProt O95076 139-225, L168V)
Chain of ALX3 (Homo sapiens, UniProt O95076 139-225, L168V) (O95076 139-225 L168V): as the sequence (O95076 139-225 L168Q) above, with Q30V counted along it

ALX3 [8] = target: ALX3 (Homo sapiens, UniProt O95076 139-225, N203S)
Chain of ALX3 (Homo sapiens, UniProt O95076 139-225, N203S) (O95076 139-225 N203S): as the sequence (O95076 139-225 L168Q) above, with Q30L, N65S counted along it

PAX4 [9] = target: T1, PAX4 (Homo sapiens, UniProt O43316 9-242, F177V)
T1 sequence: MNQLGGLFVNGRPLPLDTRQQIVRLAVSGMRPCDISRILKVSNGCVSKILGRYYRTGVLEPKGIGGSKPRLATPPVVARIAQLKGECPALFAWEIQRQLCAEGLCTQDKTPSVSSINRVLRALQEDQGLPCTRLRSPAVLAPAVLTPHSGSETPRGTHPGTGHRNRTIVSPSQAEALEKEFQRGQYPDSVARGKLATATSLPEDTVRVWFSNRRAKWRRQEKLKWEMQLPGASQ

PAX4 [10] = target: T2, PAX4 (Homo sapiens, UniProt O43316 9-242, R227W)
T2 sequence: T1 sequence with V169F, R219W

PAX4 [11] = target: T3, PAX4 (Homo sapiens, UniProt O43316 9-242, F177Y)
T3 sequence: T1 sequence with V169Y

HOXD13 [12] = target: HOXD13 (Homo sapiens, UniProt P35453 263-343, T313R)
Chain of HOXD13 (Homo sapiens, UniProt P35453 263-343, T313R) (P35453 263-343 T313R): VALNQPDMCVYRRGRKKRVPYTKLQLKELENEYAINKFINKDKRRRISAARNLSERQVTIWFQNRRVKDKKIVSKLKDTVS

HOXD13 [13] = target: HOXD13 (Homo sapiens, UniProt P35453 263-343)
Chain of HOXD13 (Homo sapiens, UniProt P35453 263-343) (P35453 263-343): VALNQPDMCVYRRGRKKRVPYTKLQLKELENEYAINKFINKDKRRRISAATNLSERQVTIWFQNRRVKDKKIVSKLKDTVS

HOXD13 [14] = target: HOXD13 (Homo sapiens, UniProt P35453 263-343, T313A)
Chain of HOXD13 (Homo sapiens, UniProt P35453 263-343, T313A) (P35453 263-343 T313A): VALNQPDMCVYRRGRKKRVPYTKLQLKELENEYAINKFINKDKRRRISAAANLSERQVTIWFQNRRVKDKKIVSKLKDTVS

NKX2-6 [15] = target: T4, NKX2-6 (Homo sapiens, UniProt A6NCS4 118-204)
T4 sequence: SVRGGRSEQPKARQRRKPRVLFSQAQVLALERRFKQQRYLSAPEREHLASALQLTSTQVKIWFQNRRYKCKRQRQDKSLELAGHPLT

PROP1 [16] = target: PROP1 (Homo sapiens, UniProt O75360 56-141)
Chain of PROP1 (Homo sapiens, UniProt O75360 56-141) (O75360 56-141): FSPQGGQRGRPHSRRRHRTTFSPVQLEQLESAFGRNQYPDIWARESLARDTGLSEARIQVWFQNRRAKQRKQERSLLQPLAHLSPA

PROP1 [17] = target: PROP1 (Homo sapiens, UniProt O75360 56-141, R99H)
Chain of PROP1 (Homo sapiens, UniProt O75360 56-141, R99H) (O75360 56-141 R99H): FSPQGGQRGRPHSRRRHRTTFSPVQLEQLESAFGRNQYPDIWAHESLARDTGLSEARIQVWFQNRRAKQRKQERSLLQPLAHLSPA

NKX2-6 [18] = target: T5, NKX2-6 (Homo sapiens, UniProt A6NCS4 118-204, F151L)
T5 sequence: T4 sequence with F34L

PROP1 [19] = target: PROP1 (Homo sapiens, UniProt O75360 56-141, F88S)
Chain of PROP1 (Homo sapiens, UniProt O75360 56-141, F88S) (O75360 56-141 F88S): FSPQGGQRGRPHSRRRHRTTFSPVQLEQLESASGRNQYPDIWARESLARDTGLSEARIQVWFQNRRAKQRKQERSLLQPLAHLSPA

Chain of ALX3 (Homo sapiens, UniProt O95076 139-225, N203Q) (O95076 139-225 N203Q): as the sequence (O95076 139-225 L168Q) above, with Q30L, N65Q counted along it
Chain of ALX3 (Homo sapiens, UniProt O95076 139-225) (O95076 139-225): as the sequence (O95076 139-225 L168Q) above, with Q30L counted along it
Chain of VAX1 (Homo sapiens, UniProt Q5SQQ9 86-172, T142I) (Q5SQQ9 86-172 T142I): as the sequence (Q5SQQ9 86-172 K157R) above, with T57I, R72K counted along it
Chain of VAX1 (Homo sapiens, UniProt Q5SQQ9 86-172) (Q5SQQ9 86-172): as the sequence (Q5SQQ9 86-172 K157R) above, with R72K counted along it

With CATATTAC the binding signal (ALX3 [1]) was 8.38 upbm affinity estimate (log intensity, higher = more binding, comparable within an allelic series), the binding signal (ALX3 [2]) was 10.5 upbm affinity estimate (log intensity, higher = more binding, comparable within an allelic series) and the binding signal (VAX1 [3]) was 10.8 upbm affinity estimate (log intensity, higher = more binding, comparable within an allelic series). The binding signal (VAX1 [4]) was 10.4 upbm affinity estimate (log intensity, higher = more binding, comparable within an allelic series) and the binding signal (VAX1 [5]) was 10.5 upbm affinity estimate (log intensity, higher = more binding, comparable within an allelic series).
For CCTGGCCC, the binding signal (ALX3 [1]) was 7.75 upbm affinity estimate (log intensity, higher = more binding, comparable within an allelic series), the binding signal (ALX3 [2]) was 7.59 upbm affinity estimate (log intensity, higher = more binding, comparable within an allelic series) and the binding signal (ALX3 [6]) was 7.65 upbm affinity estimate (log intensity, higher = more binding, comparable within an allelic series). For the same sequence, the binding signal (ALX3 [7]) was 7.67 upbm affinity estimate (log intensity, higher = more binding, comparable within an allelic series) and the binding signal (ALX3 [8]) was 7.74 upbm affinity estimate (log intensity, higher = more binding, comparable within an allelic series).
ATATTATA was tested, and the binding signal (ALX3 [1]) was 8.63 upbm affinity estimate (log intensity, higher = more binding, comparable within an allelic series), the binding signal (PAX4 [9]) was 10.7 upbm affinity estimate (log intensity, higher = more binding, comparable within an allelic series) and the binding signal (PAX4 [10]) was 10.9 upbm affinity estimate (log intensity, higher = more binding, comparable within an allelic series). The binding signal (ALX3 [8]) was 8.69 upbm affinity estimate (log intensity, higher = more binding, comparable within an allelic series).
For GACATAAC, the binding signal (ALX3 [1]) was 8.29 upbm affinity estimate (log intensity, higher = more binding, comparable within an allelic series) and the binding signal (ALX3 [2]) was 9.44 upbm affinity estimate (log intensity, higher = more binding, comparable within an allelic series).
CCGCGGAC was tested, and the binding signal (ALX3 [1]) was 7.74 upbm affinity estimate (log intensity, higher = more binding, comparable within an allelic series), the binding signal (ALX3 [2]) was 7.45 upbm affinity estimate (log intensity, higher = more binding, comparable within an allelic series) and the binding signal (ALX3 [6]) was 7.7 upbm affinity estimate (log intensity, higher = more binding, comparable within an allelic series). The binding signal (ALX3 [7]) was 7.67 upbm affinity estimate (log intensity, higher = more binding, comparable within an allelic series) and the binding signal (ALX3 [8]) was 7.75 upbm affinity estimate (log intensity, higher = more binding, comparable within an allelic series).
With AATATTAT the binding signal (ALX3 [1]) was 8.61 upbm affinity estimate (log intensity, higher = more binding, comparable within an allelic series), the binding signal (PAX4 [9]) was 10.7 upbm affinity estimate (log intensity, higher = more binding, comparable within an allelic series) and the binding signal (ALX3 [8]) was 8.71 upbm affinity estimate (log intensity, higher = more binding, comparable within an allelic series).
In the case of AGCCGGCG, the binding signal (ALX3 [1]) is reported as 7.78 upbm affinity estimate (log intensity, higher = more binding, comparable within an allelic series), the binding signal (ALX3 [2]) is reported as 7.6 upbm affinity estimate (log intensity, higher = more binding, comparable within an allelic series) and the binding signal (VAX1 [3]) is reported as 6.78 upbm affinity estimate (log intensity, higher = more binding, comparable within an allelic series). The binding signal (ALX3 [6]) was 7.66 upbm affinity estimate (log intensity, higher = more binding, comparable within an allelic series), the binding signal (ALX3 [7]) was 7.63 upbm affinity estimate (log intensity, higher = more binding, comparable within an allelic series) and the binding signal (VAX1 [4]) was 6.99 upbm affinity estimate (log intensity, higher = more binding, comparable within an allelic series). For the same sequence, the binding signal (ALX3 [8]) was 7.77 upbm affinity estimate (log intensity, higher = more binding, comparable within an allelic series) and the binding signal (VAX1 [5]) was 6.79 upbm affinity estimate (log intensity, higher = more binding, comparable within an allelic series).
With TATACATA the binding signal (ALX3 [1]) was 8.57 upbm affinity estimate (log intensity, higher = more binding, comparable within an allelic series), the binding signal (PAX4 [9]) was 10.7 upbm affinity estimate (log intensity, higher = more binding, comparable within an allelic series) and the binding signal (PAX4 [11]) was 10.7 upbm affinity estimate (log intensity, higher = more binding, comparable within an allelic series).
With CCACAGGG the binding signal (ALX3 [1]) was 7.75 upbm affinity estimate (log intensity, higher = more binding, comparable within an allelic series), the binding signal (HOXD13 [12]) was 9.71 upbm affinity estimate (log intensity, higher = more binding, comparable within an allelic series) and the binding signal (HOXD13 [13]) was 9.49 upbm affinity estimate (log intensity, higher = more binding, comparable within an allelic series). The binding signal (ALX3 [2]) was 7.62 upbm affinity estimate (log intensity, higher = more binding, comparable within an allelic series), the binding signal (ALX3 [6]) was 7.81 upbm affinity estimate (log intensity, higher = more binding, comparable within an allelic series) and the binding signal (HOXD13 [14]) was 9.58 upbm affinity estimate (log intensity, higher = more binding, comparable within an allelic series). The binding signal (ALX3 [7]) was 7.81 upbm affinity estimate (log intensity, higher = more binding, comparable within an allelic series) and the binding signal (ALX3 [8]) was 7.73 upbm affinity estimate (log intensity, higher = more binding, comparable within an allelic series).
CGGCCCAG was tested, and the binding signal (ALX3 [1]) was 7.75 upbm affinity estimate (log intensity, higher = more binding, comparable within an allelic series), the binding signal (NKX2-6 [15]) was 8.83 upbm affinity estimate (log intensity, higher = more binding, comparable within an allelic series) and the binding signal (ALX3 [2]) was 7.72 upbm affinity estimate (log intensity, higher = more binding, comparable within an allelic series). The binding signal (PROP1 [16]) was 6.51 upbm affinity estimate (log intensity, higher = more binding, comparable within an allelic series), the binding signal (PROP1 [17]) was 6.59 upbm affinity estimate (log intensity, higher = more binding, comparable within an allelic series) and the binding signal (ALX3 [6]) was 7.67 upbm affinity estimate (log intensity, higher = more binding, comparable within an allelic series). For the same sequence, the binding signal (NKX2-6 [18]) was 9.1 upbm affinity estimate (log intensity, higher = more binding, comparable within an allelic series), the binding signal (ALX3 [7]) was 7.67 upbm affinity estimate (log intensity, higher = more binding, comparable within an allelic series) and the binding signal (PROP1 [19]) was 6.34 upbm affinity estimate (log intensity, higher = more binding, comparable within an allelic series). The binding signal (ALX3 [8]) was 7.74 upbm affinity estimate (log intensity, higher = more binding, comparable within an allelic series).
In the case of ATAATATA, the binding signal (ALX3 [1]) is reported as 8.66 upbm affinity estimate (log intensity, higher = more binding, comparable within an allelic series), the binding signal (PAX4 [9]) is reported as 10.7 upbm affinity estimate (log intensity, higher = more binding, comparable within an allelic series) and the binding signal (ALX3 [8]) is reported as 8.76 upbm affinity estimate (log intensity, higher = more binding, comparable within an allelic series).
